Measured values taken from PubChem BioAssay (NCI).
This is part of a sample that, as a whole, favours compounds with a hit. Of some 79,000 tested, about 15% had one in any assay. A number with no mark means an inactive call. Calls of active or inactive are those of the source. Cut-off read from the data, not from the text of the source: active = growth inhibition above about 70%; inactive = the rest.

Experiments:
[1] = NCI Yeast Anticancer Drug Screen. Data for the rad50 strain (AID 155);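 note: 0% = growth of vehicle-only cultures of the same strain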; conditions: S. cerevisiae rad50 strain growth inhibition, active compounds read high
Method in brief: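 Readout: growth inhibition relative to vehicle-treated cultures. Compound exposure was carried out in a genetically defined yeast strain deficient in DNA damage repair.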

[2] = NCI Yeast Anticancer Drug Screen. Data for the mec2-1 strain (AID 157); conditions: S. cerevisiae mec2-1 strain, active compounds read high
Method in brief: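 Vehicle-treated cultures served as reference for growth inhibition of compound-exposed mec2-1 yeast.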

[3] = NCI Yeast Anticancer Drug Screen. Data for the sgs1 mgt1 strain (AID 161);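 note: 0% = growth of cultures given vehicle only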; conditions: S. cerevisiae sgs1 mgt1 strain, active compounds read high
Method in brief: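 Test agents were incubated with a DNA-repair-mutant yeast strain. Growth was then read and compared against vehicle-treated controls.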

[4] = NCI Yeast Anticancer Drug Screen. Data for the cln2 rad14 strain (AID 165);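 note: 0% = growth equal to vehicle treated cultures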; conditions: S. cerevisiae cln2 rad14 strain, active compounds read high
Method in brief: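 Each compound was tested on cln2 rad14 yeast. Inhibition of growth was calculated against vehicle-exposed controls.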

[5] = NCI Yeast Anticancer Drug Screen. Data for the bub3 strain (AID 167); conditions: S. cerevisiae bub3 mutant strain, active compounds read high
Method in brief: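 Readout: yeast growth inhibition, expressed relative to vehicle-only wells. The test organism is a mutant strain from a panel with lesions in DNA repair or checkpoint genes.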

[6] = NCI Yeast Anticancer Drug Screen. Data for the mlh1 rad18 strain (AID 175); conditions: S. cerevisiae mlh1 rad18 strain growth inhibition, active compounds read high
Method in brief: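 Vehicle-treated cultures served as the reference for growth inhibition in a yeast strain carrying DNA damage repair alterations exposed to each compound.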

[7] = at 5.0 µM (retest, dose inferred, filed as 0.5)
[8] = at 50.0 µM (retest, dose inferred, filed as 5.0)

| SMILES | growth inhibition [1, 7] | growth inhibition [1, 8] | growth inhibition ([1]; at 50.0 µM) | growth inhibition [2, 7] | growth inhibition [2, 8] | growth inhibition ([2]; at 50.0 µM) | growth inhibition [3, 7] | growth inhibition [3, 8] | growth inhibition ([3]; at 50.0 µM) | growth inhibition [4, 7] | growth inhibition [4, 8] | growth inhibition ([4]; at 50.0 µM) | growth inhibition [5, 7] | growth inhibition [5, 8] | growth inhibition ([5]; at 50.0 µM) | growth inhibition [6, 7] | growth inhibition [6, 8] | growth inhibition ([6]; at 50.0 µM) |
| --- | --- | --- | --- | --- | --- | --- | --- | --- | --- | --- | --- | --- | --- | --- | --- | --- | --- | --- |
| CCOC1=C(c2ccccc2)Sc2ccc(C)cc2C1c1ccc(C)cc1 (stereo not given) | 15% | 35% | 60.2% | 0% | 76% (active) | 78.2% (active) | 10% | 81% (active) | 95.3% (active) | -4% | 51% | 13.1% | -3% | 61% | 90% (active) | -2% | 81% (active) | 82.9% (active) |
| COc1ccc(I)c(C=NC2CCCCC2)c1C | 41% | 94% (active) | 97.2% (active) | 16% | 82% (active) | 91.5% (active) | 41% | 92% (active) | 99% (active) | 1% | 88% (active) | 41.8% | 35% | 94% (active) | 89.4% (active) | 27% | 93% (active) | 94.7% (active) |
| C=CCCCCCCCCC(=O)OCC=C | 0% | 4% | -2.1% | 6% | 3% | -18.1% | 4% | 9% | 16.4% | 0% | 0% | 26.6% | -3% | -4% | 10.9% | -2% | -1% | 9.2% |
| CCCCCCCCCCCCO | 10% | 23% | 64.4% | 9% | 24% | 42% | -4% | 28% | 60.8% | 0% | 12% | -4.65% | -6% | 51% | 2.85% | 12% | 55% | 76.4% (active) |
| O=C1OC(c2ccccc2)(c2ccccc2)Cc2ccccc21 | -4% | 20% | 94% (active) | -9% | -4% | 96% (active) | -7% | -16% | 91% (active) | -4% | 7% | 91.3% (active) | -27% | -13% | 90.8% (active) | -21% | 8% | 94.8% (active) |
| NNc1ccc2ccccc2n1 | -4% | 98% (active) | 87.5% (active) | 1% | 93% (active) | 52.5% | 3% | 99% (active) | 46.2% | 6% | 52% | 86.9% (active) | 14% | 99% (active) | 93.2% (active) | 19% | 99% (active) | 93.4% (active) |
| CCCCCCCCCCCCCCCC1(OC)C[N+](C)(C)CCO1 (stereo not given) | 99% (active) | 99% (active) | 99.5% (active) | 100% (active) | 100% (active) | 99.7% (active) | 99% (active) | 100% (active) | 99.7% (active) | 100% (active) | 100% (active) | 99.5% (active) | 99% (active) | 99% (active) | 99.7% (active) | 99% (active) | 100% (active) | 99.7% (active) |
| Clc1ccnc2c1ccc1c(Cl)ccnc12 | 8% | 53% | 43.6% | -17% | 2% | 26.4% | 1% | 12% | 20.7% | 5% | -10% | 13.9% | -74% | 10% | 40.6% | 3% | 15% | 45.9% |
| O=C(O)/C=C/c1ccc2c(c1)CC1(Cc3ccccc3C1)C2 | 27% | 82% (active) | 45.6% | 40% | 90% (active) | 66.2% | 84% (active) | 87% (active) | 73% (active) | 64% | 93% (active) | 83.3% (active) | 85% (active) | 92% (active) | 78.5% (active) | 67% | 88% (active) | 80% (active) |
| CCCCCCCCCCCC[n+]1cc2ccccc2cc1C | 98% (active) | 98% (active) | 91.7% (active) | 99% (active) | 99% (active) | 90.8% (active) | 98% (active) | 99% (active) | 88.5% (active) | 97% (active) | 99% (active) | 86.7% (active) | 99% (active) | 99% (active) | 93.2% (active) | 97% (active) | 98% (active) | 90.8% (active) |
| N#CN1CCCC(O)c2sc3ccccc3c2CC1 (stereo not given) | 3% | 9% | 56.4% | 1% | 17% | 11.5% | 1% | 3% | 38.9% | 3% | -7% | 9.85% | -2% | 1% | 7.3% | -1% | -1% | -0.65% |
| O=c1[nH]c2c([N+](=O)[O-])cc(Cl)cc2nc1/C=C(\O)c1ccccn1 | 8% | 61% | 51.8% | -1% | 26% | 5.8% | 7% | 41% | 49.2% | 4% | 52% | 37% | 14% | 27% | 12.1% | 11% | 46% | 79.2% (active) |
| Nc1ccc(S(=O)(=O)N2CCCc3ccccc32)cc1 | 5% | 20% | 83.7% (active) | 7% | 21% | 56.9% | 4% | 34% | 84% (active) | 2% | 23% | 74.2% (active) | 3% | 28% | 82% (active) | 7% | 40% | 74.4% (active) |
| O=C1c2cccc(O)c2C(=O)c2c(OC3OC(CO)C(O)C(O)C3O)cccc21 (stereo not given) | 6% | 68% | 76.8% (active) | 10% | 48% | 24.5% | 4% | 52% | 78% (active) | 16% | 59% | 34.4% | 6% | 60% | 74.8% (active) | -7% | 62% | 47.5% |
| c1ccc(NNc2ccc3ccccc3n2)cc1 | 3% | 96% (active) | 38.6% | -21% | 2% | 44.6% | -3% | 18% | 77.2% (active) | -6% | -1% | 39% | 24% | 85% (active) | 77.6% (active) | 0% | 40% | 65.8% |
| Cc1cc(O)c(C(=O)/C=C/c2cccnc2)c(=O)[nH]1 | -13% | 79% (active) | 68.9% | -3% | 76% (active) | 33.7% | -5% | 92% (active) | 84.8% (active) | 9% | 70% (active) | 16.3% | -16% | 89% (active) | 78.8% (active) | 8% | 91% (active) | 93% (active) |
| C#CCN(N=O)C(=O)NCCCC(NC(C)=O)C(=O)NCc1ccccc1 (stereo not given) | -4% | 19% | 78.9% (active) | -26% | -10% | -5.35% | 3% | 36% | 43.6% | -8% | 12% | 27.1% | 6% | 26% | -13.6% | -2% | 42% | 25.8% |
| CC(=O)CC(C)=O.CCN(CC)CC[C-]=O.[Pd+2] | 1% | 54% | 66.9% | 8% | 33% | 70.8% (active) | -5% | 22% | 73.5% (active) | 21% | 32% | 9.6% | -1% | 33% | 76.5% (active) | 0% | 54% | 74.9% (active) |
| O=C1C(Cl)=C(Cl)C(=O)C2=C1CC(Cl)C(Cl)C2 (stereo not given) | 87% (active) | 98% (active) | 99.3% (active) | 90% (active) | 99% (active) | 99.3% (active) | 91% (active) | 97% (active) | 99.5% (active) | 37% | 99% (active) | 99% (active) | 96% (active) | 98% (active) | 99.3% (active) | 95% (active) | 99% (active) | 99.2% (active) |
| CC(=O)OC(C)(C)N=Nc1ccc(Br)cc1 | 86% (active) | 99% (active) | 97.9% (active) | 31% | 99% (active) | 98.1% (active) | 60% | 97% (active) | 98.2% (active) | 51% | 94% (active) | 97.3% (active) | 78% (active) | 99% (active) | 97.2% (active) | 63% | 99% (active) | 98.2% (active) |
